Drawing on publication PMC7862700, “An all-to-all approach to the identification of sequence-specific readers for epigenetic DNA modifications on cytosine”, this text covers binding signal for one sequence.

What all share (experiment): DAPPL (digital affinity profiling via proximity ligation, sequencing); 10 mM Tris-HCl pH 7.5, 50 mM NaCl, 1 mM DTT, 4% glycerol, room temperature, 30 min; GST-TFs on glutathione beads, 16-mer random dsDNA library, 0.1% formaldehyde crosslink after washing; high values mean tight binding
One test has as its target T1, FLI1 (Homo sapiens, UniProt Q01543 1-452).
T1 sequence: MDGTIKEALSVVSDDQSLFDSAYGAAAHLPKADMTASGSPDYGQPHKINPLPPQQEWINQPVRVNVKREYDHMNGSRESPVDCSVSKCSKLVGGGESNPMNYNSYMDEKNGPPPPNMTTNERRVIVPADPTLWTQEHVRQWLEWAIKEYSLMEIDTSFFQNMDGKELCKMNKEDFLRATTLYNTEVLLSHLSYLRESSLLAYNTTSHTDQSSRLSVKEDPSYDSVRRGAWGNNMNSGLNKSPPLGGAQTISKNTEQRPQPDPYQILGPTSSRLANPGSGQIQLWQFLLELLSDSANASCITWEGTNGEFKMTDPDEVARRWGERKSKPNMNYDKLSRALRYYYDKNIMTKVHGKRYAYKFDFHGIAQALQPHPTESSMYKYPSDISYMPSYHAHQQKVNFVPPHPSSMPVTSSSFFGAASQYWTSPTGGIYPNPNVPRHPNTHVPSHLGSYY
The conditions noted are these: protein: recombinant; tags: N-terminal GST; dsDNA, one strand shown. In a few lines:
(§1)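 Sequencing on an Illumina NextSeq500 followed washing, crosslinking with 0.1% formaldehyde, proximity ligation (BsaI/T4 ligase, 1 h, 37 °C) and PCR amplification of pools that had been incubated for 30 min at room temperature with 200 nmole of a random double-stranded 16-mer DNA library in Tris/NaCl/DTT/glycerol buffer. Each pool held DNA-barcoded human transcription factors, expressed in yeast as GST fusions and captured on glutathione beads, plus a tag-only sample. Binding signal is a hexamer's read frequency for a factor divided by its frequency in the tag-only sample.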

The next test has as its target T2, ELK1 (Homo sapiens, UniProt P19419 1-428).
T2 sequence: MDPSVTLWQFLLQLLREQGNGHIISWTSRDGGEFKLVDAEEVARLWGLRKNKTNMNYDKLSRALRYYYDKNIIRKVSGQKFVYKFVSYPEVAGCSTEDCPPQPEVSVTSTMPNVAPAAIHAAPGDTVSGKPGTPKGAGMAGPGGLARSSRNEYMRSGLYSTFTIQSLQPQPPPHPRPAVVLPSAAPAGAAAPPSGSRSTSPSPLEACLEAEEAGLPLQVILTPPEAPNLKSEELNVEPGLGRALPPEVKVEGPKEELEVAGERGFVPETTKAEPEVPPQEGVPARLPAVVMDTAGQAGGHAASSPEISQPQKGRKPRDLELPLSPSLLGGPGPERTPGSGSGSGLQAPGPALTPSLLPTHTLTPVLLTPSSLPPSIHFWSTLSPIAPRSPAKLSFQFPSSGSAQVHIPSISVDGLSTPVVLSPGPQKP
The conditions noted are these: protein: recombinant; tags: N-terminal GST; dsDNA, one strand shown. In a few lines: as §1

In another test the target is T3, GABPA (Homo sapiens, UniProt Q06546 1-454).
T3 sequence: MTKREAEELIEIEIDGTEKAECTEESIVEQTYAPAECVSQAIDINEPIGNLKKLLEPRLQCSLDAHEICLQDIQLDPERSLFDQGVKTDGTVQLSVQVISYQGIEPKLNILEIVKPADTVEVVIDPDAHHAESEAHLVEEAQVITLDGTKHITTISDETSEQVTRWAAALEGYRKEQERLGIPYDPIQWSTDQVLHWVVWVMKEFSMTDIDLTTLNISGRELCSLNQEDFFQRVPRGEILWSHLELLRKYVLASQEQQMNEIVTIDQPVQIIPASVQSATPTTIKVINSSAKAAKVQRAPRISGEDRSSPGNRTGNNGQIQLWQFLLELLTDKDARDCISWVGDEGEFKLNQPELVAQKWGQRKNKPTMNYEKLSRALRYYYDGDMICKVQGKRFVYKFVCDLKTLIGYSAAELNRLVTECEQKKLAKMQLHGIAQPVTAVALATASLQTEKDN
The conditions noted are these: protein: recombinant; tags: N-terminal GST; dsDNA, one strand shown. In a few lines: as §1

The target of the next test is T4, ERG (Homo sapiens, UniProt P11308 1-479).
T4 sequence: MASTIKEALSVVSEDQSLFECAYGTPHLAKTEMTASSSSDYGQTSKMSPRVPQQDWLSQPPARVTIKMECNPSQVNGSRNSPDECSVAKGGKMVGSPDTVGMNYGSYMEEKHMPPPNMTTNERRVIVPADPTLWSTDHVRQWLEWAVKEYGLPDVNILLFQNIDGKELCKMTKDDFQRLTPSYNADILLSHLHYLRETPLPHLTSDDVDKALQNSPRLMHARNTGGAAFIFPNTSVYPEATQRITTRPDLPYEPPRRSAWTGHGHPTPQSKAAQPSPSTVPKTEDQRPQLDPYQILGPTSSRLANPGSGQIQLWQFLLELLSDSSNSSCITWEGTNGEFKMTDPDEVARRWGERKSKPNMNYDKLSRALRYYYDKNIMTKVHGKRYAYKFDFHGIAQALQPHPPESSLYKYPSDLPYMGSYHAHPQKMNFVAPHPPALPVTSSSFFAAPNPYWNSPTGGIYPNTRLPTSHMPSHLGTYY
The conditions noted are these: protein: recombinant; tags: N-terminal GST; dsDNA, one strand shown. An outline of the steps:
as §1

In the next test the target is ELF1 (Homo sapiens, UniProt P32519 1-619). As to conditions: protein: recombinant; tags: N-terminal GST; dsDNA, one strand shown. In a few lines:
as §1

The target in a further test is T5, EHF (Homo sapiens, UniProt Q9NZC4 1-300).
T5 sequence: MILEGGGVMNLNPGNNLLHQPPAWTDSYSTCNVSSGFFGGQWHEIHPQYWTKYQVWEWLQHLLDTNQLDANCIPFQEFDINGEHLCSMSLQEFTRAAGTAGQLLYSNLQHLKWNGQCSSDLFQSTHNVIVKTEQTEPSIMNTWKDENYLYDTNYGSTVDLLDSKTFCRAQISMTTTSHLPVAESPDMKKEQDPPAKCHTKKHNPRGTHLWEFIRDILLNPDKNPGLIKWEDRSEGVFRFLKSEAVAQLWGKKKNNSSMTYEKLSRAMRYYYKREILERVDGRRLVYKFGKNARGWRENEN
The conditions noted are these: protein: recombinant; tags: N-terminal GST; dsDNA, one strand shown. An outline of the steps:
as §1

In the next test the target is SPI1 (Homo sapiens, UniProt P17947 1-270). The conditions noted are these: protein: recombinant; tags: N-terminal GST; dsDNA, one strand shown. An outline of the steps: as §1
The target of another test is SPIB (Homo sapiens, UniProt Q01892 1-262). The conditions noted are these: protein: recombinant; tags: N-terminal GST; dsDNA, one strand shown. An outline of the steps:
as §1

The target of another test is T6, ELK3 (Homo sapiens, UniProt P41970 1-407).
T6 sequence: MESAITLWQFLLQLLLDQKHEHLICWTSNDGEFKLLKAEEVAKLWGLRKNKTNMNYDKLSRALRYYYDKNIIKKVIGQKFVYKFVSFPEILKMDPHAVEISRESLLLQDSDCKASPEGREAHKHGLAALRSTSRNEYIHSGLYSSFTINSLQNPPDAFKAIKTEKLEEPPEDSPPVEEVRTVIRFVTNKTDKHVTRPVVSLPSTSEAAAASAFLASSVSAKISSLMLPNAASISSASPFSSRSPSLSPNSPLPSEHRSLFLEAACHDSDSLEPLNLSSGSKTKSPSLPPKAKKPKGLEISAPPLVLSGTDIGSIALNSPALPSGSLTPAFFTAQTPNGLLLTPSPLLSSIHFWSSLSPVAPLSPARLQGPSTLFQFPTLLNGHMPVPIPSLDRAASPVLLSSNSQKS
As to conditions: protein: recombinant; tags: N-terminal GST; dsDNA, one strand shown. In a few lines: as §1

The next test deals with T7, FEV (Homo sapiens, UniProt Q99581 1-238).
T7 sequence: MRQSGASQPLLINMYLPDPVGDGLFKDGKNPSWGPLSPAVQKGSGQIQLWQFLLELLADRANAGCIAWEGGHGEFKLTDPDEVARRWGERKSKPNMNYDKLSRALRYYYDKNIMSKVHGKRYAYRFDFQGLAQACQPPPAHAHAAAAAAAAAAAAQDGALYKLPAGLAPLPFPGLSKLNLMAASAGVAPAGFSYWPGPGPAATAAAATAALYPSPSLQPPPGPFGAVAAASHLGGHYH
The conditions noted are these: protein: recombinant; tags: N-terminal GST; dsDNA, one strand shown. In a few lines: as §1

In another test the target is ETV5 (Homo sapiens, UniProt P41161 1-510). As to conditions: protein: recombinant; tags: N-terminal GST; dsDNA, one strand shown. In a few lines:
as §1

Another test concerns the target HSF1 (Homo sapiens, UniProt Q00613 1-529). As to conditions: protein: recombinant; tags: N-terminal GST; chain copies: 3; dsDNA, one strand shown. An outline of the steps: as §1
The target of the next test is T8, SPIC (Homo sapiens, UniProt Q8N5J4 1-248).
T8 sequence: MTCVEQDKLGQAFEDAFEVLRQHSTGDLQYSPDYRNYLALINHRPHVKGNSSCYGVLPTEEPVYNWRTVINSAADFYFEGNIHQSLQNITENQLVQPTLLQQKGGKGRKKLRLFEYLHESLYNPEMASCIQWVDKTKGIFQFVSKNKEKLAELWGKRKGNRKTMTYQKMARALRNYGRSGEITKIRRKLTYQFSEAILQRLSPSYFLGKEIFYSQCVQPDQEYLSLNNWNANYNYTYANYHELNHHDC
The conditions noted are these: protein: recombinant; tags: N-terminal GST; dsDNA, one strand shown. An outline of the steps: as §1

The target of another test is ELF4 (Homo sapiens, UniProt Q99607 1-663). As to conditions: protein: recombinant; tags: N-terminal GST; dsDNA, one strand shown. An outline of the steps: as §1
ELF4, sequence (Q99607 whole entry): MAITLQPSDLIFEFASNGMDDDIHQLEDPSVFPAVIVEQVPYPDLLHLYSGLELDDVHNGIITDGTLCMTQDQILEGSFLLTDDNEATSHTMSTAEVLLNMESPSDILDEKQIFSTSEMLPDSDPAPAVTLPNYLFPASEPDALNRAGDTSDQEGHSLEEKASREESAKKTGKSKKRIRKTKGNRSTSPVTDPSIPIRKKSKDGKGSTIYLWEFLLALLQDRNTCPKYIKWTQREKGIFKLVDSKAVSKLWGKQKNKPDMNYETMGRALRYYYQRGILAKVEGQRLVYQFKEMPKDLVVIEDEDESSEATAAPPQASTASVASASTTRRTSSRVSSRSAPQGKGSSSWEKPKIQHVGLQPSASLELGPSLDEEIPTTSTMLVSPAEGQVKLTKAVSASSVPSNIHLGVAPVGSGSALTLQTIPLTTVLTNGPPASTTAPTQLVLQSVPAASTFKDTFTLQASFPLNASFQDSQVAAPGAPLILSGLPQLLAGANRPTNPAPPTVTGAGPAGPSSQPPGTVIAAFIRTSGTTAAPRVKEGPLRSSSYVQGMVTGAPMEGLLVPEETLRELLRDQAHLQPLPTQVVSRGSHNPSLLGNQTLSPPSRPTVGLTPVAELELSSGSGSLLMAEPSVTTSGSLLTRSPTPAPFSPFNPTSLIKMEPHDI
The next test addresses T9, ELK4 (Homo sapiens, UniProt P28324-2 1-405).
T9 sequence: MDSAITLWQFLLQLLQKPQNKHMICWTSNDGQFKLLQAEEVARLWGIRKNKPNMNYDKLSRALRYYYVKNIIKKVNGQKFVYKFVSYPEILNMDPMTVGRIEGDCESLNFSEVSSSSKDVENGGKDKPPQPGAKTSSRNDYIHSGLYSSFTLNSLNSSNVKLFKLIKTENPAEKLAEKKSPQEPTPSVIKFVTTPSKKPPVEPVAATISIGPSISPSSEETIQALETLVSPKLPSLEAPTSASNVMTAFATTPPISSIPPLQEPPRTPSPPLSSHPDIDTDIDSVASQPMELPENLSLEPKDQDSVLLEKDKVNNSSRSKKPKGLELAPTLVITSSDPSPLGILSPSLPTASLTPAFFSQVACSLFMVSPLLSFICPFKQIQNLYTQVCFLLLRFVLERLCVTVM
The conditions noted are these: protein: recombinant; tags: N-terminal GST; dsDNA, one strand shown. An outline of the steps: as §1

A further test deals with T10, ETV2 (Homo sapiens, UniProt O00321 1-342).
T10 sequence: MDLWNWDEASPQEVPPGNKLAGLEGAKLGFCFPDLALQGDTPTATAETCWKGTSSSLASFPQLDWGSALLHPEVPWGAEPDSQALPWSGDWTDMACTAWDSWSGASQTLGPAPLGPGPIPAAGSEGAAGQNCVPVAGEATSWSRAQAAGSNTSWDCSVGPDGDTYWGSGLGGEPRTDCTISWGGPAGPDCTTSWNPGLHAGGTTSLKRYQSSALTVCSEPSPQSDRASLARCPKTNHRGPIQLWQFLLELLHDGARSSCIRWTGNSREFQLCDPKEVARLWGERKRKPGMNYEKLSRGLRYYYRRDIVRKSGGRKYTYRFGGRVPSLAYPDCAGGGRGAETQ
The conditions noted are these: protein: recombinant; tags: N-terminal GST; dsDNA, one strand shown. In a few lines: as §1

The target of the next test is T11, ELF3 (Homo sapiens, UniProt P78545 1-371).
T11 sequence: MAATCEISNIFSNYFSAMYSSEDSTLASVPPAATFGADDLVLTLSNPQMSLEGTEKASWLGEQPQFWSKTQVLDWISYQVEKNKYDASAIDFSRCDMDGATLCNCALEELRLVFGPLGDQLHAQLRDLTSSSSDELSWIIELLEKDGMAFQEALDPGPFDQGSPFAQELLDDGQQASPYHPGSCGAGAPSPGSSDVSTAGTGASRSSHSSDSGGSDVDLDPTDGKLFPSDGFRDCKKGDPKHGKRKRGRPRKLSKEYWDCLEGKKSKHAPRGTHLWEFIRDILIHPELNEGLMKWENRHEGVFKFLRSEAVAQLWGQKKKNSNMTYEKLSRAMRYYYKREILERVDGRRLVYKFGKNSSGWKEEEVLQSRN
The conditions noted are these: protein: recombinant; tags: N-terminal GST; dsDNA, one strand shown. An outline of the steps: as §1

A further test deals with ETV1 (Homo sapiens, UniProt P50549 1-477). The conditions noted are these: protein: recombinant; tags: N-terminal GST; dsDNA, one strand shown. In a few lines: as §1
ETV1, sequence (P50549 whole entry): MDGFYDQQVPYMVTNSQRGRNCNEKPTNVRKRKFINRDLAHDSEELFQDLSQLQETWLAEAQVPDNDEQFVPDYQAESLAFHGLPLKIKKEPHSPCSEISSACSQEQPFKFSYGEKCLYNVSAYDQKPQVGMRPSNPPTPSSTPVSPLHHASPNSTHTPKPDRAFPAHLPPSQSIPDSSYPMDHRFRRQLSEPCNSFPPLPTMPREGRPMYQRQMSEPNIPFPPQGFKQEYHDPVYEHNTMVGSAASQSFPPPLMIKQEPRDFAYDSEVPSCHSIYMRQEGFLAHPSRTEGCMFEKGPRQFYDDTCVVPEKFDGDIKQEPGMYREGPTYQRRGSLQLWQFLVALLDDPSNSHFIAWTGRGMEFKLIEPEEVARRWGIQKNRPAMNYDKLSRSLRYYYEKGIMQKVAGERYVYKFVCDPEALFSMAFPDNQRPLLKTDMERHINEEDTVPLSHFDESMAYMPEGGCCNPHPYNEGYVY

SPIB, sequence (Q01892 whole entry): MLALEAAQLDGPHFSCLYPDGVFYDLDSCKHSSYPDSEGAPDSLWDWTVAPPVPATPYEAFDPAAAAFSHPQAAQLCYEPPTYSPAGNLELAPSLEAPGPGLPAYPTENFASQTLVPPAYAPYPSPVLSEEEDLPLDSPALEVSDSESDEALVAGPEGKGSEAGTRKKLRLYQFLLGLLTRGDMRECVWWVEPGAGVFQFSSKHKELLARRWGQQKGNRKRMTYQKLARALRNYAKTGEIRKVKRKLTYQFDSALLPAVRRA
HSF1, sequence (Q00613 whole entry): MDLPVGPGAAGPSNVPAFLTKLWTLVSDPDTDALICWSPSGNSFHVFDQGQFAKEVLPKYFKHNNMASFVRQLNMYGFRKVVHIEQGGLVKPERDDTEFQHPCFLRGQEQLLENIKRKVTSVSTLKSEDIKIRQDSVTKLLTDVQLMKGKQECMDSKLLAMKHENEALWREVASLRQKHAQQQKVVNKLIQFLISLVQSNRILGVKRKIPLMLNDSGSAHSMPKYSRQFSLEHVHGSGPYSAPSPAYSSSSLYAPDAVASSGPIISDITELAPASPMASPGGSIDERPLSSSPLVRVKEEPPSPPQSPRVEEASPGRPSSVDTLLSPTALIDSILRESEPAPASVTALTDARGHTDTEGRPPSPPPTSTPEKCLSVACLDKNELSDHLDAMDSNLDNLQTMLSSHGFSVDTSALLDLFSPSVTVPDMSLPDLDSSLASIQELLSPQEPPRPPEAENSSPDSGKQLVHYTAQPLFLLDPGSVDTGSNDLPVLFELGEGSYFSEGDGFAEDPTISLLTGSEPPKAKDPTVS
ETV5, sequence (P41161 whole entry): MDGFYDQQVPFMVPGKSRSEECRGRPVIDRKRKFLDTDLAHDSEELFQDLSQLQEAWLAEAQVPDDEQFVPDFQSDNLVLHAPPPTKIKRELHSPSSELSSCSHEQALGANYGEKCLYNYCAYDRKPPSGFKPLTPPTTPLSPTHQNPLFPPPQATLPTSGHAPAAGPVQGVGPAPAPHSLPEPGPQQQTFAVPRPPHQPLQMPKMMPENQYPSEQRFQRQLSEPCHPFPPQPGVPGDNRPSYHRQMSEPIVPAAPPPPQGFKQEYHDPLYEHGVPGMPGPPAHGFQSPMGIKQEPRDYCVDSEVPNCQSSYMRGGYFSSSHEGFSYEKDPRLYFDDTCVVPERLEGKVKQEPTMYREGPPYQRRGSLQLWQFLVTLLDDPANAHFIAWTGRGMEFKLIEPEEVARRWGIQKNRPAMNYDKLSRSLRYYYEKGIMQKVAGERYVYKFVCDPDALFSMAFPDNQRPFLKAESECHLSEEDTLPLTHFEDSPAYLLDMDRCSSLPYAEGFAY
ELF1, sequence (P32519 whole entry): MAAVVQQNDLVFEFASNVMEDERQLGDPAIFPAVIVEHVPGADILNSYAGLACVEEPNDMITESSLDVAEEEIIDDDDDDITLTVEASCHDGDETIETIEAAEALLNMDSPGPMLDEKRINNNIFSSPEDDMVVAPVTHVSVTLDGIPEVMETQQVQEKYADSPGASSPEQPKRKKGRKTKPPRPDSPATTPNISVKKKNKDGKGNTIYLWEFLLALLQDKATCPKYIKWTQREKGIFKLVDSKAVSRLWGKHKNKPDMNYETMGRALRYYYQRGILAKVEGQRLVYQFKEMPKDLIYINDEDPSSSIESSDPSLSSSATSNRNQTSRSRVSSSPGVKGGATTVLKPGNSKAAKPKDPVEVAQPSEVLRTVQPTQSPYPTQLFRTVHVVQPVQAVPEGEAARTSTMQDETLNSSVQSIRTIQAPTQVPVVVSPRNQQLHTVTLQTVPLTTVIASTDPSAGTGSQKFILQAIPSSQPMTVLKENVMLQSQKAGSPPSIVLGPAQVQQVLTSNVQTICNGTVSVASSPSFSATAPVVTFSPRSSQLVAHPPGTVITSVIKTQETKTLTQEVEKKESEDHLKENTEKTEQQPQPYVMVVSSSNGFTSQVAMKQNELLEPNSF

Regarding TCTGTC, the binding signal in the test with FLI1 is 1.16 fold enrichment (6-mer frequency, TF over GST control); with ELK1, 1.13 fold enrichment (6-mer frequency, TF over GST control); with GABPA, 1.16 fold enrichment (6-mer frequency, TF over GST control); with ERG, 1.17 fold enrichment (6-mer frequency, TF over GST control); with ELF1, 1.12 fold enrichment (6-mer frequency, TF over GST control); with EHF, 1.14 fold enrichment (6-mer frequency, TF over GST control). For the same sequence, the binding signal with SPI1 is 1.1 fold enrichment (6-mer frequency, TF over GST control); with SPIB it was 1.05 fold enrichment (6-mer frequency, TF over GST control); in the test with ELK3 it was 1.17 fold enrichment (6-mer frequency, TF over GST control); with FEV, 1.13 fold enrichment (6-mer frequency, TF over GST control); with ETV5, 1.18 fold enrichment (6-mer frequency, TF over GST control); with HSF1, 1.07 fold enrichment (6-mer frequency, TF over GST control). The binding signal with SPIC was 1.3 fold enrichment (6-mer frequency, TF over GST control); with ELF4, 1.13 fold enrichment (6-mer frequency, TF over GST control); with ELK4, 1.27 fold enrichment (6-mer frequency, TF over GST control); in the test with ETV2, 1.19 fold enrichment (6-mer frequency, TF over GST control); in the test with ELF3 it was 1.19 fold enrichment (6-mer frequency, TF over GST control); with ETV1, 1.23 fold enrichment (6-mer frequency, TF over GST control).
